Hits are enriched below; roughly 1.7% of the tested compounds scored in any of these assays.
HEK293 tox – cytotoxicity counter-screen for GLP-1 receptor inverse agonists; HEK293 cAMP-luciferase reporter cells, luminescence, 24 h; Potency, µM (titrated, usually from 38.3 µM), for the others: top-dose activity change, negative = inhibition, most hits filed as inhibitors; 410,000 compounds, 0.13% hits;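 further: loss of luciferase light is scored as toxicity; on the % scale 0 is the no-effect control and ±100 the full control effect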
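Step one: seed cells (200 cells/uL, DMEM with 10% Nu serum, 1% pen-strep). Step two: 12-hour incubation at 37 deg C. Step three: pin 23 nL compound, incubate 24 hr. Step four: add luciferase reagent, read luminescence 12 min later.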
PTHR1 agonist – activates the human parathyroid hormone receptor PTHR1 | Q03431 | HEK293 GP2 PTHR1 cells, GloSensor cAMP luminescence, 1 h | Potency, µM (doses to about 115 µM), without a hit: at the highest dose activation, hits mostly activators | 410,000 compounds, 0.075% hits; further: nearly all actives have a fitted effect of over 55% in size
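HEK-293-derived GP2 cells expressing PTHR1 and a GloSensor cAMP reporter, 3,000/well, plated overnight, given luciferin plus IBMX (each 0.5 mM as added) for 1 h at 37 °C, then compound for 1 h at 37 °C. Luminescence was read after 15 min at room temperature.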
GLP-1R inv ag – GLP-1 receptor (human) inverse agonism; P43220; HEK293 GLP-1R CRE-luciferase, luminescence, 24 h; GLP-1R form is constitutively active; Potency, µM (titrated, usually from 38.3 µM), for the others: at the top dose activity change, negative = inhibition, hits mostly inhibitors; 410,000 compounds, 1.6% hits; further: on the % scale 0 is the no-effect control and ±100 the full control effect; nearly all actives have a fitted effect of over 55% in size
Target sequence (P43220 whole entry, looked up): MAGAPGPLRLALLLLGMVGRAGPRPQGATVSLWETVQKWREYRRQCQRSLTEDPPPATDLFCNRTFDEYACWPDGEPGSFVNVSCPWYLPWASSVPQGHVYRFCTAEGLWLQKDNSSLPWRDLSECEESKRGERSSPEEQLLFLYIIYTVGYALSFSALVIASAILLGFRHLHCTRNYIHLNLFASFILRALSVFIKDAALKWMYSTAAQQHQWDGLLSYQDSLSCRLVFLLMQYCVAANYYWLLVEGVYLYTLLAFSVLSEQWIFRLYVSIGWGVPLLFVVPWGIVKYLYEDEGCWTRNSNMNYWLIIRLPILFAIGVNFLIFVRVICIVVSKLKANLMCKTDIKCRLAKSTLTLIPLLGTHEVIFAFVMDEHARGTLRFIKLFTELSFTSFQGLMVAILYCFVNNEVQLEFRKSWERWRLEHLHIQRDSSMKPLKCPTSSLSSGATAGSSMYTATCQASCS
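Constitutively active GLP-1R drives a cAMP-responsive luciferase in stably transfected HEK293 cells; test compounds are added after overnight (12 h) attachment and left 24 hr, and signal loss in luminescence marks inhibition.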
GLP-1R agonist – activates the human GLP-1 receptor; HEK293 GLP-1R CRE-luciferase, luminescence, 4-6 h; cells express a hypersensitive GLP-1R form; 380,000 compounds, 0.007% hits; Potency, µM (doses to about 45.6 µM), for inactives: top-dose activation, usual class: activators; further: % of control where 0% means no effect
Active calls of the source: *; i = inactive; ? = inconclusive; . = no result shown; ! = a repeat was not active; [ ] = another dose, or the depositor's remark. The call rests on the fitted dose curve; in most records, active means well fitted curve in the direction sought with a large enough effect; inconclusive means small, poorly fitted or top-dose-only effect, or another doubt; inactive means no such curve, though single readings can be large; an effect the other way counts as inactive or inconclusive. Potency means the concentration at half of the fitted maximal effect.

SMILES	HEK293 tox	PTHR1 agonist	GLP-1R inv ag	GLP-1R agonist
O=C(Nc1ccc2c(c1)N(S(=O)(=O)c1cccs1)CCC2)c1c(F)cccc1Cl	-3%	-33%	7.9µM*	-7%
C=CCC1C=C(C)CC(CC=C)N1 (configuration not stated)	1%	3%	6%	5%
Cc1ccc(NC(=O)NCC2CCN(Cc3cccc(Cl)c3)CC2)c(Cl)c1	-4%	i	?	1%
COc1cc(OC)cc(C(=O)Oc2c(CN3CCOCC3)cc(Cl)c3cccnc23)c1	?	i	10µM*	0%
O=C1C2C3C=CC(C3)C2C(=O)N1c1ccc(N2CCN(c3ccccn3)CC2)c([N+](=O)[O-])c1 (configuration not stated)	-49%	-30%	2.8µM*	6%
O=C(CC(c1ccccc1)c1ccccc1O)N1CCCC1 (configuration not stated)	-11%	-22%[57.5 µM]	-2%	-16%
CCOC(=O)C1=C(CNCCc2ccc(Cl)cc2)NC(=O)NC1c1cccc([N+](=O)[O-])c1 (configuration not stated)	-7%	-11%	10µM*	11%
Cc1c(C2N3CC4(C)CN2CC(C)(C3)C4=O)c2ccccc2n1C (configuration not stated)	2%	i	0%	3%
COc1ccc(C2=Nn3c(nnc3-c3cccnc3)SC2)cc1OC	8%	-6%[57.5 µM]	0%	2µM*
O=C(N/N=C/c1ccccc1)c1ccc(OCc2ccccc2)cc1	-8%	-12%	-11%	7%
COc1ccc(-c2cc3ccccc3n2CC(O)CN2CCCCC2)cc1 (configuration not stated)	0%	?	-5%	0%
CC(C)Nc1cc(C(F)(F)F)nc(-c2ccccn2)n1	?	-5%	-15%	-7%
CCCNC(=O)C1(C)CCN(C(=O)c2cccc(C#N)c2)C1 (configuration not stated)	1%	-17%	19%	-7%
O=C(CSc1n[nH]c(-c2ccccn2)n1)Nc1ccccc1F	?	13%	11µM*	7%
COc1cccc2c1C(=O)c1c(O)c3c(c(O)c1C2=O)C[C@](O)(C(C)=O)C[C@H]3O[C@@H]1C[C@@H](N)[C@@H](O)[C@@H](C)O1	-36%	-13%	2.8µM*	-12%
Cc1cc(C(=O)COC(=O)c2ccc(O)cc2)c(C)n1CCc1ccc(F)cc1	-15%	-41%	?	8%
Cc1nc2c(C)cccc2cc1C(=O)N/N=C/c1cccnc1	5%	-30%	-14%	5%
Cc1cc2c(cc1C)CSC(c1ccccc1OC(=O)C(C)C)SC2	-15%	-14%	10µM*	1%
COc1ccc(-n2c(-c3ccccc3F)nc3c(cnn3-c3ccc(C)cc3)c2=O)cc1	2%	i	7.1µM*	.
CCCC(=O)NCCCc1nc2ccccc2n1C(C)C	-2%	i	5%	9%
Cc1nn(CC(C)C)c(Cl)c1C(=O)N(c1ccc(Cl)cc1F)S(C)(=O)=O	-12%	-11%	8.9µM*	-3%
CN(C(=S)Oc1ccc(C(=O)Nc2ccccc2)cc1)c1ccccc1	2%	-22%	8.9µM*	2%
Cc1c(Nc2scc(-c3ccccc3)[n+]2-c2ccccc2)c(=O)n(-c2ccccc2)n1C	8%	-38%	?	1%
CC(C)Oc1ccc(S(=O)(=O)N2CCCCC2)cc1NC(=O)C1=COCCO1	-1%	-55%	?	-12%
Cc1nn(-c2ccccc2)c(Cl)c1C1C(C#N)=C(N)OC2=C1C(=O)CC(C)(C)C2 (configuration not stated)	?	-7%	?	2%
SMILES	HEK293 tox	PTHR1 agonist	GLP-1R inv ag	GLP-1R agonist
CCN(CC)CCNC(=O)c1cc2cc(Br)ccc2s1	31%	-1%	3.2µM*	-3%
CCN1CCN(Cc2ccc(NC(=O)c3cc(NC(=O)c4cnnc5ccccc45)cc(OC)c3)cc2C(F)(F)F)CC1	?	-10%	8.9µM*!	2%
Cc1cc(C(=O)NCCN2CCN(c3cccc(Cl)c3)CC2)n(-c2ccccc2)n1	-25%	-16%	6.3µM*	-5%
CC(C)(C)NCC(O)COc1ccccc1C(C)(C)C (configuration not stated)	-6%	i	7.9µM*	-1%
CCc1ccc(-n2c(N3CCN(c4cccc(Cl)c4)CC3)nc3ccccc3c2=O)cc1	2%	-31%	?	.
c1ccc(COc2ncnc3c2ncn3CCCNCC(c2ccccc2)c2ccccc2)cc1	11µM*	-27%	?	-8%
CC1CCCN(Cc2nc(Cc3ccccc3Cl)no2)C1 (configuration not stated)	1%	-51%	10µM*	13%
COC(=O)Cn1c(=N)n(CCN2CCCCC2)c2ccccc21	-3%	i	0%	-1%
O=S(=O)(NCC(c1ccc2c(c1)OCO2)N1CCOCC1)c1ccc(Br)cc1 (configuration not stated)	-3%	18%	?	9%
Cc1cc(C)c2nc(N(CCCN(C)C)C(=O)C3=COCCO3)sc2c1	?	-6%	4.5µM*	-9%
COc1ccc(-c2noc(N3CCCC(C(=O)Nc4ccc(F)cc4F)C3)n2)cc1 (configuration not stated)	-10%	-31%	?	-4%
Cc1ccccc1NC(=O)c1ccc(-c2ccc(Cl)cc2Cl)o1	0%	-8%	?	9%
CCOc1ccc(C2=C(C=C(C#N)C#N)C(c3ccccc3)c3ccccc3O2)cc1 (configuration not stated)	-12%	-25%	6.3µM*	-4%
O=C(CN1C(=O)C2(SCC(=O)N2c2cccc(F)c2)c2ccccc21)NCc1ccccc1Cl (configuration not stated)	-15%	-26%	8.9µM*	-1%
O=C(Cc1cccs1)Nc1ccc(-c2nc3ccccc3[nH]2)cc1	-23%	-12%[57.5 µM]	4.5µM*	-1%
O=C(Nc1cccc2c(=O)cc(-c3nn[nH]n3)oc12)c1ccc(OCCCCc2ccccc2)cc1	.	.	.	-2%
CCOC(=O)C1(CCCc2ccccc2)CCN(C(=O)Cc2nonc2C)CC1	-9%	-14%	11µM*	-7%
Cc1ccc(Cl)cc1NC1=C/C(=N\S(=O)(=O)c2cccs2)c2ccccc2C1=O	?	-33%[57.5 µM]	1µM*!	-11%
COc1ccc(Nc2sc(C(=O)c3ccc(Cl)cc3)c(N)c2C(=O)Nc2ccccc2OC)cc1	-32%	-40%	-29%	3%
OCc1cccc(-c2cnc3c(Nc4cccc(OC(F)(F)C(F)F)c4)nccn23)c1	-19%	-49%	13µM*	-22%
CC(C)n1cc(/C=N/Nc2ccc(C(=O)O)cc2)c2ccccc21	3%	-6%	-48%	-5%
COc1cc2c3c(c1)c(N=NC(N)=S)c(O)n3C(C)(C)C=C2C	0.89µM*	-10%	?	29%
Cc1ccc(NC(=O)CSc2nnc(COc3ccccc3F)n2N)cc1S(=O)(=O)N1CCOCC1	-12%	-33%	3%	-7%
O=C(CC(c1ccccc1)c1cc(Br)ccc1O)N1CCCCC1 (configuration not stated)	-21%	-13%	10µM*	10%
CC(=O)O[C@]1(C(=O)CO)[C@@H](C)C[C@H]2[C@@H]3CCC4=CC(=O)C=C[C@]4(C)[C@@]3(F)[C@@H](O)C[C@]21C	.	.	.	5%

From PubChem
